Measurements published in PubChem BioAssay.
The source made the active and inactive calls.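 Rule for the calls, unless noted: active = inhibition of the reporter signal at or above 50%; inactive = inhibition below 50%.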

test: blockers of RIG-like receptor reporter activation – cell-based, Sendai virus stimulus, luciferase, 10K MLSCN set, TLR/RLR signaling modifier project, primary screen (AID 602276;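 active = inhibition at or above 50% at 10 µM; inactive = inhibition below 50%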;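 note: firefly luciferase from ISG56 promoter only with Renilla not read in this screen; 0% = Sendai virus plus DMSO and 100% = medium plus DMSO without virus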); conditions: HEK293 RL24 IRF3 luciferase reporter, at 10 µM, hits give high values

inhibition, inactive:
CCn1nc(NC(=O)c2cccnc2)c2cc3ccccc3nc21 10.7%
Cn1c(=O)n(Cc2ccccc2)c(=O)c2c1nc(NCC1CCCO1)n2Cc1ccccc1 (stereo unspecified) -5.28%
COc1ccc2c(c1)n([O-])c1c([n+]2=O)CCC1 -10.3%
COc1ccc2c(c1)[nH]c1c(=O)n(CC3CCCO3)cnc12 (stereo unspecified) -17.6%
CC(=O)c1c(OCC(=O)O)ccc2c(C)cc(=O)oc12 16.9%
O=C1C2ON(c3ccccc3)C(c3cccnc3)C2C(=O)N1c1ccccc1 (stereo unspecified) -8.41%
CCCCCn1c2nc3ccccc3nc2c2c(=O)n(CC(C)C)cnc21 19.4%
Cc1nc2c(o1)CCc1ccccc1C2O (stereo unspecified) 2.65%
Clc1ccc(-n2ncc3c(NCCCn4ccnc4)ncnc32)cc1 -0.733%
Nc1nnnn1/N=C/c1ccccn1 -14.9%
c1ccc(CN2CCN(c3ncnc4c3[nH]c3ccccc34)CC2)cc1 1.57%
Cc1cc2c(c(=O)o1)C(Cc1ccccc1)C(C#N)=C(N)O2 (stereo unspecified) 13.9%
COc1cc(NC(=O)NC(C)(C(F)(F)F)C(F)(F)F)cc(OC)c1OC 10.8%
Cc1c(O)c(CN2CCCCC2)cc2c3c(c(=O)oc12)CCC3 12.6%
CCOC(=O)c1[nH]c2ccc(Br)cc2c1NC(=O)CNC 18.6%
COc1ccc(CCn2c(=N)c(C(=O)NCc3ccco3)cc3c(=O)n4ccccc4nc32)cc1 5.21%
CN(C)/C=C1\N=C(c2ccc(Cl)cc2Cl)OC1=O -61.9%
Cc1ccc(/C=N/n2nnnc2N)o1 -2.49%
COc1ccccc1N=Cc1nc(-c2ccccc2)oc1OC(C)=O 18.8%
Cc1ccc2[nH]c3c(N4CCOCC4)ncnc3c2c1 -15.5%
CC(=O)C1=C(O)C(=O)N(c2ccc(C(=O)O)cc2)C1c1ccccc1 (stereo unspecified) 16.8%
COc1ccccc1Nc1ncnc2c1cnn2-c1cccc(C)c1 -27.1%

test: TLR3 IRF3 reporter activation blockers – cell-based, poly I:C stimulus, luciferase, 10K MLSCN set, primary screen (AID 602277); conditions: HEK293-TLR3 RL24 IRF3 luciferase reporter, at 10 µM, hits give high values

inhibition, active:
CCOC(=O)c1ccc2nc(NC(NC(C)=O)(C(=O)OC)C(F)(F)F)sc2c1 (stereo unspecified) 99%
COc1ccc2c(c1)n([O-])c1c([n+]2=O)CCC1 99.2%

inhibition, inactive:
Cc1nnc2n(-c3ccccc3)c(=O)c3c4c(sc3n12)CCCC4 -35.5%
Cc1c(NC(=O)c2ccc(=O)oc2)c(=O)n(-c2ccccc2)n1C 24.4%
Cc1nc2sc(C#N)c(N)c2c2c1CCCC2 -41.1%
Fc1ccc(-c2cnc[nH]2)cc1 -37.6%
CC(CCc1ccccc1)NCC(O)c1ccc(O)c(C(N)=O)c1 (stereo unspecified) 5.32%
COc1cccc(N2C(=O)C(O)=C(C(C)=O)C2c2ccc(OC)c(OC)c2)c1 (stereo unspecified) -0.11%
CCCCOc1ccccc1C(=O)NCCCC(=O)O 17.2%
COc1ccc(CCn2c(=N)c(C#N)cc3c(=O)n4ccccc4nc32)cc1 2.91%
O=C(NC1CCS(=O)(=O)C1)c1c(NC(=O)C2COc3ccccc3O2)sc2c1CCCC2 (stereo unspecified) 14.6%
Cc1nn(-c2ccccc2)c2c1C(=O)NC(=O)C(C)(C)C2 18.9%
O=C(Nc1ccccn1)NC(C(F)(F)F)C(F)(F)F 5.13%
CCC(NC(=O)Nc1cc(OC)c(OC)c(OC)c1)(C(F)(F)F)C(F)(F)F 24.9%
COC(=O)C(NC(C)=O)(Nc1ccccn1)C(F)(F)F (stereo unspecified) 20.1%
CC1(C)CNC(=O)c2sc(N3CCOCC3)nc2C1 15.4%
CCN1CCc2c(C#N)c(N3CCCCC3)nc(NCc3ccccc3)c2C1 31.2%
CCOC(=O)CNC(=O)Nc1ccccc1C(=O)OC 18.3%
CCn1nc(NC(=O)c2cccnc2)c2cc3ccccc3nc21 -6.02%
Cn1c(=O)n(Cc2ccccc2)c(=O)c2c1nc(NCC1CCCO1)n2Cc1ccccc1 (stereo unspecified) -6.2%
COc1ccc2c(c1)[nH]c1c(=O)n(CC3CCCO3)cnc12 (stereo unspecified) -27.5%
CC(=O)c1c(OCC(=O)O)ccc2c(C)cc(=O)oc12 17.3%
O=C1C2ON(c3ccccc3)C(c3cccnc3)C2C(=O)N1c1ccccc1 (stereo unspecified) -21.8%
CCCCCn1c2nc3ccccc3nc2c2c(=O)n(CC(C)C)cnc21 19.9%
Cc1nc2c(o1)CCc1ccccc1C2O (stereo unspecified) 14.8%
Clc1ccc(-n2ncc3c(NCCCn4ccnc4)ncnc32)cc1 -33.8%
Nc1nnnn1/N=C/c1ccccn1 -32%
c1ccc(CN2CCN(c3ncnc4c3[nH]c3ccccc34)CC2)cc1 -46.7%
Cc1cc2c(c(=O)o1)C(Cc1ccccc1)C(C#N)=C(N)O2 (stereo unspecified) 19%
COc1cc(NC(=O)NC(C)(C(F)(F)F)C(F)(F)F)cc(OC)c1OC 13.7%
Cc1c(O)c(CN2CCCCC2)cc2c3c(c(=O)oc12)CCC3 14.9%
CCOC(=O)c1[nH]c2ccc(Br)cc2c1NC(=O)CNC 33.1%
COc1ccc(CCn2c(=N)c(C(=O)NCc3ccco3)cc3c(=O)n4ccccc4nc32)cc1 17.8%
CN(C)/C=C1\N=C(c2ccc(Cl)cc2Cl)OC1=O -177%
Cc1ccc(/C=N/n2nnnc2N)o1 3.55%
COc1ccccc1N=Cc1nc(-c2ccccc2)oc1OC(C)=O 40.5%
Cc1ccc2[nH]c3c(N4CCOCC4)ncnc3c2c1 -85.9%
CC(=O)C1=C(O)C(=O)N(c2ccc(C(=O)O)cc2)C1c1ccccc1 (stereo unspecified) 17.1%
COc1ccccc1Nc1ncnc2c1cnn2-c1cccc(C)c1 -52.1%
